Screening data (PubChem BioAssay)
Shown are actives, neighbours in structure and some others; about 20% of the full set was active somewhere.
Shiga toxin inh: Shiga toxin inhibition; Vero cells, Shiga toxin protein synthesis inhibition reporter; inhibition, % at 38.7 µM; 9.2% of 290,000 active; AID 2315; in the data active = inhibition mostly above about 28%, no sharp cut-off; inactive = mostly below about 43%
HCMV antiviral: blocks human cytomegalovirus replication. HFF cells, HCMV-luciferase reporter, 72 h; stronger effect = lower value. activity change, negative = inhibition, % at 57.5 µM. 4.5% of 410,000 active. AID 1259415; in the data active = activity change below about -60%; inconclusive = no clear call, values can overlap the other calls; inactive = above about -39%
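HFF cells seeded 16 h at 37C, treated with compounds, infected with luciferase-reporter HCMV at MOI 1 PFU/cell; luciferase read at 72 h post infection, normalized to buffer-only and Salinomycin controls.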
Pf growth 96h: P. falciparum growth inhibition at 96 hours; P. falciparum luciferase reporter growth, 96 h; Potency, µM (top dose mostly 28.7 µM), most hits filed as inhibitors; AID 504834; 6.9% of 320,000 active
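Parasite growth measured via integrated firefly luciferase reporter in P. falciparum. Infected erythrocytes at 2% hematocrit, 0.05% parasitemia final were treated 96 hours at 37 C under 5% CO2, and luminescence was read.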
Pf growth 48h: P. falciparum growth inhibition at 48 hours (one generation); P. falciparum luciferase growth in erythrocytes, 48 h; Potency, µM (doses to about 28.7 µM), actives largely listed as inhibitors; 5.9% of 310,000 active; AID 504832
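Luciferase-expressing parasites in RBCs, 2% Hct / 0.1% parasitemia final; RPMI 1640 + 0.5% Albumax; 37 C, 5% CO2, one generation; luminescence read-out, lower signal = inhibition.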
CHX counter: counter-screen for Shiga toxin inhibitors: cycloheximide protein synthesis inhibition | 12% of 300,000 active | cell reporter, cycloheximide protein synthesis inhibition counterscreen | max response, % | AID 2314; in the data active = max response mostly above about 13%, no sharp cut-off; inactive = mostly below about 14%; also: read at 38.3 µM for the half of the compounds with a filed dose
Hits are given with their value; - = inactive; ? = inconclusive; . = no result shown. Unless noted, calls follow the shape of the dose curve; as a rule, active = well fitted inhibition curve with a large enough effect; inconclusive = small, poorly fitted or top-dose-only effect, or another doubt; inactive = no such curve, though single readings can be large or run the other way.

SMILES	Shiga toxin inh	HCMV antiviral	Pf growth 96h	Pf growth 48h	CHX counter
CC1=NN(C(=O)c2ccoc2C)C(O)(C(F)(F)F)C1 (centres undefined)	44.1	-	-	?	50.1
CCOCCN1CCN(c2c(C)c(C)nc3cc(-c4cc(OC)cc(OC)c4)nn23)CC1	-	-84	-	.	-
NOCc1ccccc1	-	.	.	.	32.2
CCOc1ccc(C2=NNC(c3cccs3)=Nc3ccc(OCC)cc32)cc1	30	.	?	.	-
CCCCn1c(N)c(N(CC)C(=O)CCc2ccccc2)c(=O)[nH]c1=O	-	-	-	-	-
O=[N+]([O-])c1ccc(N/N=C/c2ccc[nH]2)cc1	66	?	?	-	84
Cc1ccccc1C1C(C#N)=C2N=C(N)c3c(sc4c3CCCCC4)N2C2=C1C(=O)CCC2 (centres undefined)	-	.	2.6µM	1.9µM	-
CCOc1ccc(CNC(=O)CCCn2nc(CC)n3c(cc4occc43)c2=O)cc1	-	-60	-	-	-
O=C(O)c1ccc(NCc2ccc(Br)cc2)cc1	-	-	-	-	-
C/C(Cn1cnc([N+](=O)[O-])n1)=N\NC(=O)c1ccccc1F	.	-	.	.	.
COc1ccc(CCNC(=O)CSc2nc(O)c(CCC(C)C)c(=O)[nH]2)cc1OC	-	-	?	-	-
O=C(O)CCC(=O)Nc1ccc(Cc2ccc(NC(=O)CCC(=O)O)c(O)c2)cc1O	-	-	.	.	-
Cc1ccc(C(=O)Nc2cccc(C(=O)OCc3cc(=O)n4c5c(sc4n3)CCCC5)c2)cc1	.	-88	.	.	.
C=CCNC(=O)c1ccc(NC(=O)C2=CSCCO2)cc1	-	.	-	-	23
O=C(NCCc1ccc(Cl)cc1)c1cc2c(s1)-c1ccccc1OC2	.	-	.	.	.
CCN1CCc2c(sc(NC(=O)c3ccc4ccccc4c3)c2C(N)=O)C1	-	-	?	11.7µM	19.6
CC(=O)Nc1ccc(NC(=O)c2ccc3c(c2)N(Cc2cccc(Cl)c2)C(=O)c2ccccc2S3=O)cc1 (centres undefined)	.	-95	.	.	.
COC(=O)c1sccc1NC(=O)CC1C(=O)NCCN1C(=O)Nc1ccc(C(F)(F)F)cc1 (centres undefined)	-	-	-	-	-
CC(=O)C1=C(O)C(=O)N(c2ccccn2)C1c1ccc(Cl)cc1 (centres undefined)	66	-	-	-	27
O=C(c1cccc(OCc2ccccc2)c1)N1CCOCC1	-	-	?	-	12.9
O=C(CC1C(=O)NCCN1Cc1cccc(C(F)(F)F)c1)NCCc1cnccn1 (centres undefined)	-	-	2.1µM	-	-
Cc1cs/c(=N/C(=S)Nc2ccccc2)n1C	143	-	-	-	101
Cc1nc(C)c(CCNS(=O)(=O)c2ccc(F)cc2)s1	.	-	.	.	.
O=C(Nc1ccc(Cl)cc1)N1CCOCC1	.	-	?	-	14
COc1ccc(CC(=O)NCCc2cn(C)c3ccccc23)cc1OC	.	-	.	.	.
SMILES	Shiga toxin inh	HCMV antiviral	Pf growth 96h	Pf growth 48h	CHX counter
O=C1/C(=C/Nc2cccc([N+](=O)[O-])c2)CCc2ccccc21	-	-	?	-	81.3
Cc1ccc(NC(=O)c2cccs2)cc1NC(=O)c1ccco1	-	-	-	-	-
Cc1nc(N/C(N)=N/S(=O)(=O)c2ccccc2)nc2ccccc12	.	-	.	.	.
O=C(c1ccc(S(=O)(=O)N2CCOCC2)cc1)N1CCc2ccccc21	-	-	?	-	-
CCOC(=O)C1CCCN(C2=NC(=O)/C(=C/c3ccc(N(C)C)cc3)S2)C1 (centres undefined)	33	-	-	6.6µM	26
Oc1c(N=NC(=S)Nc2ccccc2F)c2ccccc2n1Cc1ccc(Cl)cc1	-	-	-	2.33µM	-
Cc1ccc(S(=O)(=O)N2CCN(C(=O)c3ccccc3Cc3ccccc3)CC2)c(C)c1	-	-	9.28µM	?	-
Cc1ccc(NC(=O)C[n+]2cc(-c3ccccc3)n3c2CCC3)c(C)c1	-	?	5.2µM	?	-
N#C/C(=C\c1ccc(-c2ccc(F)cc2F)o1)c1nc2ccccc2[nH]1	.	-	.	.	.
O=C(Cc1n[nH]c(=O)c2ccccc12)NCc1ccccc1	-	-	-	-	-
CNCCCc1ccccc1	-	-	-	-	-
CC1CCC(NC(=O)c2cccc(S(=O)(=O)NCc3ccccc3)c2)CC1 (centres undefined)	.	-	-	?	.
Cc1cc(/C=N/NC(N)=S)c(C)n1-c1ccc(Br)cc1	-	-	-	?	-
COC1c2ccccc2C(=O)N1CCc1ccc(Cl)cc1 (centres undefined)	41.4	-	?	-	15.8
Oc1c(C(c2ccco2)N2CCN(C(c3ccccc3)c3ccccc3)CC2)sc2ncnn12 (centres undefined)	-	-	4.1µM	.	-
O=C(O)c1ccc(CNC(=O)C2CCCN2C(=O)OCc2ccccc2)cc1 (centres undefined)	-	-	-	-	-
O=C(Nc1nc(N2C(=O)c3ccccc3C2=O)n(-c2ccccc2)n1)c1ccc(Cl)cc1	-	-	-	-	-
